Test results as given in PubChem BioAssay (NCI).
This is part of a sample that, as a whole, favours compounds with a hit. Of some 83,000 tested, about 20% had one in any assay.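 Single-dose data. Exposure time 48 hours. Values below 10 considered active.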 Values without a mark were called inactive. Activity calls are given as the source filed them.

The molecules below were run on SF-295 CNS (assay: NCI-60 one-dose screen, 48 h (100 = growth as untreated, 0 = no growth, -100 = all killed)). Conditions: 10 µM unless noted.

| Structure (SMILES) | growth |
| --- | --- |
| COc1ccc(C(=O)NC(=O)Nc2ccc3c(c2)NC(=O)/C3=C\c2[nH]c(C)c(CCC(=O)O)c2C)c(F)c1 | 42.7% |
| Cn1c(I)c(C#C[Si](C)(C)C)c(=O)[nH]c1=O | 96.2% |
| COC(=O)c1oc2c(C(C)=O)c(OCCCN(C)C)ccc2c1C | 109% |
| CC(C)NCC(O)COc1ccc(CC(N)=O)cc1 (centres undefined) | 95.8% |
| O=C(NCCNc1nccc(-c2c(-c3cccc(O)c3)nc3sccn23)n1)Nc1cccc(C(F)(F)F)c1 | 75.5% |
| CNCCCOc1c(Br)cc(CCNC(=O)/C(Cc2ccc(OC)c(Br)c2)=N/O)cc1Br | 19.8% |
| COc1cccc(-c2nc3sccn3c2-c2ccnc(NCCNC(=O)c3ccccc3)n2)c1 | 85.4% |
| O=C(N/N=C1\SCC(=O)N1c1ccccc1)c1cc(-c2cc3ccccc3o2)nn1-c1ccccc1 | 104% |
| Cc1ccc2c(c1)Nc1ccc(C)cc1C2(C)C | 101% |
| COc1cc(NC(C)CCCN2C(=O)c3ccccc3C2=O)c2nccc(C)c2c1OC (centres undefined) | 119% |
| NCC(=O)NS(=O)(=O)OC[C@H]1O[C@@H](n2cnc3c(N)ncnc32)[C@H](O)[C@@H]1O | -33.7% (active) |
| CCN(CC)CC(=O)Nc1c(C)cccc1C | 89.8% |
| Nc1ncnc2c1c(-c1ccc(Oc3ccccc3)cc1)nn2C[C@@H]1SSC[C@H]1O | 24.2% |
| COc1cc(/C=C\c2cc(/C=C\c3ccc(O)c(OC)c3)n(C(=O)CNc3ccccc3OC)n2)ccc1O | 85.1% |
